{"source": "the supplement of paper PMC4237247", "data": [{"tested_on": "HeLa", "assay": "percent cells in S phase; higher = more S arrest", "settings": "10 µM; 20 h; hit class: G1-phase inhibitor", "method": "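HTS of 79,827 drug-like compounds at 10 uM. HeLa cells in 384-well plates were treated for 20 h, fixed, stained with Vybrant DyeCycle Green and scanned on an Acumen eX3 cytometer to give per-well cell cycle profiles (% cells in each phase). The plate Z' was 0.51. Only hits are listed: G1 hits >4 SD and S hits >5 SD from the mean.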", "units": {"percent cells in S phase": "%"}, "values": [{"compound": "CNC1CC2OC(C)(C1OC)n1c3ccccc3c3c4c(c5c6ccccc6n2c5c31)C(=O)NC4", "note": "(centres undefined)", "percent cells in S phase": 5.4}, {"compound": "C/C(=C\\c1ccc(Cl)cc1)[N+](=O)[O-]", "percent cells in S phase": 4.01}, {"compound": "C[C@@H]1O[C@@H](O[C@H]2C[C@@H](O)[C@]3(CO)[C@H]4[C@H](O)C[C@]5(C)[C@@H](C6=CC(=O)OC6)CC[C@]5(O)[C@@H]4CC[C@]3(O)C2)[C@H](O)[C@H](O)[C@H]1O", "percent cells in S phase": 15}, {"compound": "CC(C)(C)c1cc(C=C(C#N)C#N)cc(C(C)(C)C)c1O", "percent cells in S phase": 8.81}, {"compound": "C[C@@]12C(=O)OC(=O)[C@]1(C)[C@H]1CC[C@@H]2O1", "percent cells in S phase": 8.95}, {"compound": "CNc1ccc2oc(C[C@H]3O[C@@]4(CC[C@H]3C)O[C@H]([C@H](C)C(=O)c3ccc[nH]3)[C@H](C)C[C@H]4C)nc2c1C(=O)O", "percent cells in S phase": 6.33}, {"compound": "O=[N+]([O-])c1ccc(NCCO)c2ncccc12", "percent cells in S phase": 4.86}, {"compound": "C/C=C(/C)C(=O)O[C@H]1C(C)=C2[C@H]([C@@H]1OC(=O)CCCCCCC)[C@@](C)(OC(C)=O)C[C@H](OC(=O)CCC)[C@@]1(O)[C@H]2OC(=O)[C@@]1(C)O", "percent cells in S phase": 7.22}, {"compound": "C[C@@H]1C[C@@H]([C@H](O)CC2CC(=O)NC(=O)C2)C(=O)[C@@H](C)C1", "note": "[Cycloheximide]", "percent cells in S phase": 6.83}]}]}
